Test results reported in PubChem BioAssay (NCI).
About 83,000 compounds went through this panel and 20% of them were active in at least one assay; those are over-represented in the sample as a whole.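 The endpoint reported here, percent growth, reads 100 for growth as untreated, 0 for no net growth and -100 for all cells dead.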 Active and inactive are the calls of the source. Rule for the calls: active = growth percent below 10; inactive = the rest.

System: MDA-MB-468 breast
Assay: NCI-60 one-dose screen, 48 h (100 = growth as untreated, 0 = no growth, -100 = all killed)
Settings: 10 µM unless noted

| Compound | growth |
| --- | --- |
| CNc1ccc(CSc2ccc(Cl)cc2)cc1 | 78.5% (inactive) |
| CN1CCN(Cc2ccc(NC(=O)c3cncc(C#Cc4cnc5ccc(OCCCS(C)(=O)=O)nn45)c3)cc2C(F)(F)F)CC1 | -61.6% (active) |
| N#Cc1nc(-c2ccc(Cl)cc2)oc1S(=O)(=O)N1CCN(c2ccc(F)cc2)CC1 | 105% (inactive) |
| O=C(/C=C/c1ccc(F)cc1)Nc1ncc(Cc2ccc(F)cc2)s1 | 8.11% (active) |
| N#Cc1cnc(NCCc2ccncc2)nc1-n1cnc2ccccc21 | 74.2% (inactive) |
| COc1ccccc1NC(=O)Nc1ccc(-c2nc3ccccc3o2)cc1 | 101% (inactive) |
| CNc1ncc2cc(-c3cc(NC(=O)NCCC(C)(C)C)c(F)cc3C)c(C)nc2n1 | 52.7% (inactive) |
| O=C(Nc1cccc([N+](=O)[O-])c1)c1cc2ccccc2cc1O | -42.8% (active) |
| O=C1NC(=O)C(CC(=O)n2c(-c3ccccc3)nc3ccccc32)C(=O)N1 | 98.3% (inactive) |
| COc1ccc(-c2nn(-c3ccc(Cl)cc3)cc2-c2nc3ccccc3[nH]2)cc1 | 106% (inactive) |
| COc1ccc2cc(-c3ccc(-c4ccc(C(=N)N)cc4)s3)ccc2c1 | 98.2% (inactive) |
| CC(c1ccccc1)N1C(=O)/C(=C/c2csc(C#N)n2)SC1=S (stereo not given) | 63.5% (inactive) |
| Cc1cccc2c1O/C(=C\c1ncc([N+](=O)[O-])n1C)C2=O | -12.6% (active) |
| Cc1[nH]c(-c2cc(N)ccc2Cl)c2c1C(=O)CCCC2 | -5.42% (active) |
| O=C(O)c1ccc2c3c(ncnc13)-c1ccccc1C2=O | 95.7% (inactive) |
